Only a selection was taken, and hits are over-represented in it overall.
FBPA Giardia inh: inhibitors of Giardia lamblia fructose-1,6-bisphosphate aldolase. purified Giardia FBPA. Potency, µM (highest dose often 59.6 µM), most hits filed as inhibitors. 290,000 compounds, 0.71% hits; also: nearly all actives have a fitted effect of over 55% in size
Target sequence (A8B2U2 whole entry, looked up): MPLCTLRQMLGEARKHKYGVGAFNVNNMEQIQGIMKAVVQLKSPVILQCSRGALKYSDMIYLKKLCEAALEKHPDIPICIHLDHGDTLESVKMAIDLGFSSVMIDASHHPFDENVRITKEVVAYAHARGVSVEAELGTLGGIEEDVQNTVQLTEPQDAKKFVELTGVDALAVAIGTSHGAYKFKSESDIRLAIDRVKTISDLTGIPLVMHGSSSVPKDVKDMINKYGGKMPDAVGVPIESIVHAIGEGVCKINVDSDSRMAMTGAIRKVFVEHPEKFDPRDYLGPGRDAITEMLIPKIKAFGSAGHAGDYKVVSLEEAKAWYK
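40 nM FBPA preincubated 10 min at RT with compound (up to 57.5 uM final), then substrate plus GAPDH/TPI/NAD/arsenate coupling and diaphorase/resazurin added. Fluorescence read after 20 min at RT, 525/598 nm.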
LmPK inhibitor: LmPK (Leishmania mexicana) enzyme inhibition; Q27686; purified LmPK, Kinase-Glo ATP luminescence, 1 h; Potency, µM (highest dose often 57.5 µM), hits mostly inhibitors; 290,000 compounds, 0.37% hits
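Purified LmPK (0.1 nM) with 0.5 mM PEP and 0.1 mM ADP in imidazole buffer pH 7.2 with MgCl2/KCl, 1 h at room temperature. ATP formed was read by luciferase luminescence and normalized to no-enzyme and uninhibited controls.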
Cycloheximide cs: counter-screen for Shiga toxin inhibitors: cycloheximide protein synthesis inhibition; max response, %; 300,000 compounds, 12% hits; cell reporter, cycloheximide protein synthesis inhibition counterscreen; in the data active = max response mostly above about 13%, no sharp cut-off; inactive = mostly below about 14%; also: read at 38.3 µM for the half of the compounds with a filed dose
Shiga toxin inh: Shiga toxin inhibition; Vero cells, Shiga toxin protein synthesis inhibition reporter; inhibition, % at 38.7 µM; 290,000 compounds, 9.2% hits; in the data active = inhibition mostly above about 28%, no sharp cut-off; inactive = mostly below about 43%
Sm TGR inh: blocks Schistosoma mansoni thioredoxin glutathione reductase; Q962Y6; 360,000 compounds, 3% hits; Potency, µM (doses to about 114 µM), actives largely listed as inhibitors; AID 485364; purified TGR, DTNB reduction, TNB absorbance 405 nm; also: nearly all actives have a fitted effect of over 60% in size
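Kinetic colorimetric format: TGR-catalysed, NADPH-driven DTNB reduction monitored via TNB absorbance. Enzyme dispensed at 20 nM; compound exposure 15 min at room temperature before reaction start.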
Tb PYK inh: T. brucei pyruvate kinase inhibition | Q57TT1 | Potency, µM (titrated, usually from 76.8 µM), actives largely listed as inhibitors | AID 624173 | TbPYK enzyme, Kinase-Glo Plus ATP luminescence, 45 min | 410,000 compounds, 0.12% hits; also: nearly all actives have a fitted effect of over 50% in size
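Luminescent Kinase-Glo Plus end-point after 45 min room-temperature reaction of T. brucei pyruvate kinase started with 130 uM ADP (final). Buffer TEA 50 mM pH 7.2 with KCl, MgCl2, BSA, Tween-20; titration-based qHTS with fitted concentration-effect curves.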
Large screens that a line does not name were inactive; ! = not active in a repeat. Unless noted, calls follow the shape of the dose curve; as a rule, active = well fitted curve in the direction sought with a large enough effect; inconclusive = small, poorly fitted or top-dose-only effect, or another doubt; inactive = no such curve, though single readings can be large; an effect the other way counts as inactive or inconclusive.

COc1ccc(-n2c(=O)cnc3cnc(N4CCNCC4)nc32)cc1	none (no result: LmPK inhibitor, Cycloheximide cs, Shiga toxin inh, Sm TGR inh)
CCCOc1ccc(C2Nc3cccc4cccc(c34)N2)cc1	Sm TGR inh 14µM
Oc1cc2cc(CCN3CCN(c4nsc5ccccc45)CC3)c(Cl)cc2[nH]1	none (no result: FBPA Giardia inh, LmPK inhibitor, Cycloheximide cs, Shiga toxin inh, Sm TGR inh)
O=C(CN1C(=O)COc2ccccc21)N(Cc1ccccc1)Cc1ccccn1	Cycloheximide cs 35
Cc1ccc(C(=O)Nc2nc3ccc(S(C)(=O)=O)cc3s2)s1	Cycloheximide cs 70
Cc1ccc(S(=O)(=O)N2CCN(C(=O)[C@H](Cc3ccccc3)NC(=O)c3ccco3)CC2)cc1C	none (no result: FBPA Giardia inh, LmPK inhibitor, Cycloheximide cs, Shiga toxin inh)
CCOC(=O)C1(CCc2ccccc2)CCN(C(=O)Cc2nonc2C)CC1	Cycloheximide cs 14, Shiga toxin inh 63 (no result: Sm TGR inh)
COc1ccc(-n2nc3c(c2NC(=O)CBr)CSC3)cc1	Sm TGR inh 40µM
O=C(Nc1ccccc1N1CCCC1)C1CCCO1 (stereo not drawn)	none (no result: FBPA Giardia inh, LmPK inhibitor, Cycloheximide cs, Shiga toxin inh)
Cc1ccccc1OCc1nc(-c2ccc(NC(=O)c3ccco3)cc2)no1	Cycloheximide cs 35, Shiga toxin inh 52
S=c1[nH]nc(-c2ccccn2)n1/N=C/c1ccccc1	Tb PYK inh inconclusive
CCCCn1c(O)c(/C(C)=N/NC(=O)Nc2ccccc2)c(=O)[nH]c1=O	Cycloheximide cs 31, Shiga toxin inh 39
CCCCS(=O)(=O)N1C2=NC(C(=O)OC)=C(C(=O)OC)[C@@H]3Nc4ccccc4[C@]23C[C@H]1C(=O)OC	none (no result: Cycloheximide cs, Shiga toxin inh, Sm TGR inh, Tb PYK inh)
COc1ccc(-c2nnc(SC(C)C(=O)Nc3cccc(Cl)c3)o2)cc1 (stereo not drawn)	Shiga toxin inh 66
Cc1ccc(Cl)cc1NC(=O)CSc1nc(C)c(C)c(C)c1C#N	none (no result: FBPA Giardia inh, LmPK inhibitor, Cycloheximide cs, Shiga toxin inh)
O=C(Cn1ncc2c3ccccc3n(Cc3ccc(Cl)cc3)c2c1=O)NCc1cccs1	none (no result: FBPA Giardia inh, LmPK inhibitor, Cycloheximide cs, Shiga toxin inh)
C/C=C/C(O)c1ccc2ccccc2c1 (stereo not drawn)	Cycloheximide cs 20!, Shiga toxin inh 26! (no result: Tb PYK inh)
CC(NS(=O)(=O)c1cccc(Cl)c1)C(=O)Nc1ccc(-c2nc3ccccc3s2)cc1 (stereo not drawn)	Cycloheximide cs 37.5
Cc1ccc(CNC(=O)Nc2ccc(F)cc2F)n1C	Sm TGR inh 32µM
O=C(Nc1ccc2c(c1)OCO2)c1cccc(Cl)c1	LmPK inhibitor inconclusive, Cycloheximide cs 49, Shiga toxin inh 107
O=C(c1cc2cc(C(F)(F)F)ccc2s1)N1CCOCC1	Cycloheximide cs 36, Shiga toxin inh 84
CCOc1ccc(NC(=S)NCc2ccco2)cc1	none
N/C(=N\OC(=O)COc1ccccc1Cl)c1ccc(Cl)cc1	Cycloheximide cs 14.7, Shiga toxin inh active
Cn1cccc1CNC(=O)Nc1ccccc1	Cycloheximide cs 43, Shiga toxin inh 52
COc1ccccc1NC(=O)C1Cc2ccccc2CN1C(=O)c1ccco1 (stereo not drawn)	Sm TGR inh 32µM
CN(C)S(=O)(=O)c1ccc(SCC(=O)N2CC(=O)Nc3ccccc32)nc1	none (no result: FBPA Giardia inh, LmPK inhibitor, Cycloheximide cs, Shiga toxin inh)
N#C/C(=C(/O)CN1CCN(c2ccccc2F)CC1)c1nc(-c2ccc(Cl)cc2)cs1	none
Clc1cccc(-n2ncc3c(NCCC4=CCCCC4)ncnc32)c1	none (no result: FBPA Giardia inh, LmPK inhibitor, Cycloheximide cs, Shiga toxin inh)
OCCN(CCO)c1ccc(C(c2ccc(Cl)cc2)c2ccc(N(CCO)CCO)cc2Cl)c(Cl)c1	none
CSc1sccc1/C=N/NC(=O)c1ccncc1	Shiga toxin inh active
C[C@H](N)C(=O)N[C@@H](CO)C(=O)N[C@H](C(=O)N[C@H](C(=O)N[C@H](C(=O)N[C@@H](CC(N)=O)C(=O)N[C@@H](Cc1ccc(O)cc1)C(=O)N[C@H](C(=O)O)[C@@H](C)O)[C@@H](C)O)[C@@H](C)O)[C@@H](C)O	none (no result: LmPK inhibitor, Sm TGR inh, Tb PYK inh)
N=C1SCC(=O)N1/N=C/c1ccccc1	Cycloheximide cs 23.6, Shiga toxin inh 53.1
CCCCC(=O)Nc1ncc([N+](=O)[O-])s1	Cycloheximide cs 17, Shiga toxin inh 54
Nc1nnc(SCCCC(=O)c2ccccc2)s1	Cycloheximide cs 23
CCOc1ccc(NC(=O)c2sc3nc4n(c(=O)c3c2C)CCCC4)cc1	Sm TGR inh 32µM (no result: FBPA Giardia inh, LmPK inhibitor, Cycloheximide cs, Shiga toxin inh)

Source: PubChem BioAssay (National Center for Advancing Translational Sciences (NCATS))
